Source: PubChem BioAssay (NCI)
Values joined by “and” are separate entries in the source; they are usually repeats but may differ in a detail not shown here. Equal values may be shown once. This is part of a sample that, as a whole, favours compounds with a hit. Of some 79,000 tested, about 15% had one in any assay. Unmarked numbers belong to inactive results. Active and inactive are the calls of the source. Rule as the data show it: active = growth inhibition above about 70%; inactive = the rest.

What was measured:
[1] = NCI Yeast Anticancer Drug Screen. Data for the rad50 strain (AID 155);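 also: 0% = growth of vehicle-only cultures of the same strain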; details: S. cerevisiae rad50 strain growth inhibition; at 50.0 µM; hits give high values
Outline: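 Readout: growth inhibition relative to vehicle-treated cultures. Compound exposure was carried out in a genetically defined yeast strain deficient in DNA damage repair.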

[2] = NCI Yeast Anticancer Drug Screen. Data for the mec2-1 strain (AID 157); details: S. cerevisiae mec2-1 strain, at 50.0 µM, hits give high values
Outline: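 Mutant yeast (mec2-1) grown with compound; growth inhibition relative to vehicle control reported.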

[3] = NCI Yeast Anticancer Drug Screen. Data for the sgs1 mgt1 strain (AID 161);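 also: 0% = growth of cultures given vehicle only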; details: S. cerevisiae sgs1 mgt1 strain, at 50.0 µM, hits give high values
Outline: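 Growth of a repair-deficient yeast mutant was monitored after compound treatment and expressed as inhibition relative to vehicle-treated cultures.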

[4] = NCI Yeast Anticancer Drug Screen. Data for the cln2 rad14 strain (AID 165);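 also: 0% = growth equal to vehicle treated cultures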; details: S. cerevisiae cln2 rad14 strain, at 50.0 µM, hits give high values
Outline: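 Readout is yeast growth inhibition versus vehicle-treated controls, using a strain with cln2 and rad14 alterations exposed to compound.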

[5] = NCI Yeast Anticancer Drug Screen. Data for the bub3 strain (AID 167); details: S. cerevisiae bub3 mutant strain, at 50.0 µM, hits give high values
Outline: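 Readout: yeast growth inhibition, expressed relative to vehicle-only wells. The test organism is a mutant strain from a panel with lesions in DNA repair or checkpoint genes.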

[6] = NCI Yeast Anticancer Drug Screen. Data for the mlh1 rad18 strain (AID 175); details: S. cerevisiae mlh1 rad18 strain growth inhibition; at 50.0 µM; hits give high values
Outline: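 Genetically defined yeast (DNA repair-deficient) exposed to compounds; growth inhibition determined relative to vehicle.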

Row | SMILES | growth inhibition [1] | growth inhibition [2] | growth inhibition [3] | growth inhibition [4] | growth inhibition [5] | growth inhibition [6]
1 | O=S(=O)(F)c1cc(Cl)c(S)cc1Cl | 7.75% | -1.85% | 4.2% | 16.1% | -1.55% | -2.45%
2 | C1CN2CN3CCN(CN1C3)C2 | 13.1% | 12.2% | 20.9% | 33.2% | 10.2% | 13.8%
3 | CCSCCC(N)C(=O)O (centres undefined) | 0.15% and -21.3% | -13.9% and -15% | -37.8% and -2% | -70.4% and -32.9% | -19.9% and 6.05% | -13.2% and -28.6%
4 | NC(N)=N/N=C/c1c[nH]c2ccccc12 | -5.4% | -14.2% | -18% | 4.8% | -10.1% | -25.1%
5 | CN(C)C(=O)CCl | 1.85% | 6.15% | 20.6% | 9.9% | -5.55% | 7.25%
6 | O=C(O)C(F)(F)F.O=C(O)C(F)(F)F.O=C(O)C(F)(F)F.O=C(O)C(F)(F)F.[Rh].[Rh] | 26.8% | 17.1% | 22.1% | 21.2% | 21.4% | 28%
7 | C[N+](C)(C)CC1CCCCC1=O (centres undefined) | 24.1% | 11.6% | 17.9% | 21.8% | 11.7% | 44.5%
8 | Cc1cc(C(C)(C)c2cc(C)c(O)c(C)c2)cc(C)c1O | 12.6% | -41.1% | -6.9% | 27.4% | -17.6% | -12.3%
9 | CC1(C)[C@@H]2CC[C@]1(C)[C@H](OC(=O)C(Cl)(Cl)Cl)C2 | -16.6% | -5.35% | -9.65% | -19.3% | 26.8% | 9.75%
10 | O=C(O)C(=O)O.[Ru].c1cnc2c(c1)ccc1cccnc12.c1cnc2c(c1)ccc1cccnc12 | 25.1% | -10.9% | 2.95% | 5.45% | -2.2% | 5.25%
11 | O=C1SCCC1NP(=O)(Oc1ccccc1)Oc1ccccc1 (centres undefined) | 5.35% | 23.1% | -1.35% | -10.9% | 9.25% | 21.9%
12 | O=C1C2C(C(=O)N1c1ccc(Cl)c(Cl)c1)C1(Cl)C(Cl)=C(Cl)C2(Cl)C1(Cl)Cl (centres undefined) | 91.8% (active) | 95.2% (active) | 96.1% (active) | 86.5% (active) | 94.1% (active) | 95.7% (active)
13 | [NH-]C(CCC(N)=O)C(=O)O.[NH-]C(CCC(N)=O)C(=O)O.[Zn+2] (centres undefined) | -23.1% | -22.9% | -27.1% | 13.3% | -26.6% | -38.2%
14 | CC12CCC3C(=CC=C4CC(O)CCC43C)C1CCC2=O (centres undefined) | 1.9% and 14.2% | 17.2% and 0.65% | 18.6% and 10.6% | 0.95% and -45.7% | 22.9% and -11.6% | 23.1% and 16.1%
15 | CCC(C)C1NC(=O)C2CCCN2C(=O)C(CC2CO2)OC(=O)CCNC(=O)C(C)N(C)C(=O)C(C(C)C)N(C)C1=O (centres undefined) | 55.1% | 5.15% | 41.2% | 31.6% | 36% | 28.8%
16 | Cc1csc2n/c(=N/[N+](=O)[O-])sn12 | 51.5% | 26.9% | 46.8% | -12.5% | 50.4% | 44.1%
17 | O=C(O)CC1OCC=C2CN3CCC45c6ccccc6NC4C1C2CC35 (centres undefined) | -30.8% and 9.3% | -15.9% and -13.8% | -31.9% | 19.6% | -57.6% | -15.2% and 18.8%

Row | SMILES | growth inhibition [1] | growth inhibition [2] | growth inhibition [3] | growth inhibition [4] | growth inhibition [5] | growth inhibition [6]
18 | CCCCCCOC(=O)C(N)Cc1ccc(OC)c(N(CCCl)CCCl)c1 (centres undefined) | 6.5% | 3.65% | -3.55% | 5.7% | -1.6% | -2.7%
19 | CO/N=C1\CC(C)N2C(=O)C(C(C)C)NC(=O)C(NC(=O)c3c4nc5c(C(=O)NC6C(=O)NC(C(C)C)C(=O)N7C(C)CC(O)C7C(=O)N(C)CC(=O)N(C)C(C(C)C)C(=O)OC6C)ccc(C)c5oc-4c(C)c(=O)c3N)C(CO)OC(=O)C(C)N(C)C(=O)CN(C)C(=O)C12 (centres undefined) | 23.1% | -18.8% | 9.35% | 20% | -3.9% | 8.45%
20 | CC1(C)CN1C1=C(Br)C(=O)C(N2CC2(C)C)=C(Br)C1=O | 18.8% | 0.9% | 7.75% | 9.9% | -0.65% | 30.1%
21 | CN(C(=O)Oc1ccccc1)c1ccc(S(=O)(=O)F)cc1 | 97.8% (active) | 98.7% (active) | 98.8% (active) | 96.4% (active) | 98.5% (active) | 98.7% (active)
22 | CC12CCC(=O)C=C1CCC1C2CCC2(C)C(OC(=O)C34C=CC(=O)C3C3C=CC4CC3)CCC12 (centres undefined) | 31.4% | -1.2% | 14.3% | 22.6% | -4.45% | 19.2%
23 | O=[N+]([O-])c1ccc([As](=O)(O)c2cccc([N+](=O)[O-])c2)cc1 | 0.8% | 1.3% | 0.65% | -28.9% | 38.9% | 7.4%
24 | c1cc(CCN2CCCCC2)ccn1 | -2.75% | -6.25% | -26.5% | -81.7% | -21.4% | -25.1%
25 | C(=C/P(c1ccccc1)c1ccccc1)/P(c1ccccc1)c1ccccc1 | 4.05% | 8.95% | 1.9% | -18.4% | 2.75% | 2.7%
26 | C[CH2][Sn]([CH2]C)([CH2]CC(=O)OC)[CH2]CC(=O)OC | 20.4% | 18.4% | 1% | -11% | -24.2% | -64.2%
27 | CCNC(Cc1ccccc1)C1CCCO1 (centres undefined) | 3.15% | -0.35% | -15.6% | 2% | -18.4% | -27.9%
28 | O=C(Nc1ccc([As](=O)(O)O)cc1)Nc1cccc(Cl)c1Cl | 37.9% | 36.3% | -8% | 0.3% | 44.1% | 34.9%
29 | O=C(Nc1ccc(Cl)cc1C(=O)c1ccccc1)c1ccc(Cl)cc1 | -5.95% | 10.1% | 4.25% | -2% | 25.9% | 9.55%
30 | Cn1c(=O)n(C2(C)C[Se]C2)c2ccccc21 | -11.5% | -15.7% | -16.8% | -15.4% | -13.7% | -22.5%
31 | CC(F)C(N)C(=O)O (centres undefined) | -7.9% | -3.65% | -7.75% | -1.7% | -0.1% | -11.9%
32 | OC/C=C\c1ccc2c(c1)OCO2 | -19.2% | 14.2% | 17.2% | -9% | -58.5% | -32.5%
33 | O=C(NC1CC1)c1c(O)[nH]c(=S)[nH]c1=O | -3% | -8.2% | -12.8% | 16.6% | -6.15% | -17.1%
34 | N#CC(c1ccccc1)N1CCCN(C(C#N)c2ccccc2)C1c1ccc(N(CCCl)CCCl)cc1 (centres undefined) | 11.1% | -1.5% | 2.25% | -17.3% | -0.9% | 9.65%
